From PubChem BioAssay (NCATS)
Inconclusive results are not listed. Calls of active or inactive are those of the source. Calls come from the whole dose curve; as a rule, active = well fitted cell-killing curve with a large enough effect; inconclusive = small, poorly fitted or top-dose-only effect, or effect the other way; inactive = no such curve, though single readings can be large or run the other way. Residues, ends and D or L forms follow the SMILES beside them. *: point of attachment. Cbz = O=C(OCc1ccccc1)*

Experiments:
[1] = Quantitative High-Throughput drug screen in 47 multiple myeloma cell lines against the NCATS MIPE library collection: MM1S_ATCC cell viability assay (AID 1918980); note: nearly all actives have a fitted effect of over 45% in size
In short: (§1)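 MIPE 4.0 approved/investigational drugs; 500 cells/well; 48 h 37 °C humidified 5% CO2; CTG luminescence readout; DMSO = 100%, media = 0% viability.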

[2] = Quantitative High-Throughput drug screen in 47 multiple myeloma cell lines against the NCATS MIPE library collection: MM1R_ATCC cell viability assay (AID 1918981); note: nearly all actives have a fitted effect of over 35% in size
In short: as §1

[3] = Quantitative High-Throughput drug screen in 47 multiple myeloma cell lines against the NCATS MIPE library collection: LP1_DSMZ cell viability assay (AID 1918982); note: nearly all actives have a fitted effect of over 35% in size
In short: as §1

[4] = Quantitative High-Throughput drug screen in 47 multiple myeloma cell lines against the NCATS MIPE library collection: KMS28PE_JCRB cell viability assay (AID 1918983); note: nearly all actives have a fitted effect of over 35% in size
In short: as §1

[5] = Quantitative High-Throughput drug screen in 47 multiple myeloma cell lines against the NCATS MIPE library collection: L363_DSMZ cell viability assay (AID 1918984); note: nearly all actives have a fitted effect of over 40% in size
In short: as §1

[6] = Quantitative High-Throughput drug screen in 47 multiple myeloma cell lines against the NCATS MIPE library collection: KMS34_JCRB cell viability assay (AID 1918985); note: nearly all actives have a fitted effect of over 40% in size
In short: as §1

[7] = Quantitative High-Throughput drug screen in 47 multiple myeloma cell lines against the NCATS MIPE library collection: OCIMY7_PLB cell viability assay (AID 1918987); conditions: OCI-MY7 myeloma viability, CellTiter-Glo ATP, 48 h; viability (% of DMSO): at 45.8 µM (top of the series); note: nearly all actives have a fitted effect of over 65% in size
In short: as §1

[8] = Quantitative High-Throughput drug screen in 47 multiple myeloma cell lines against the NCATS MIPE library collection: OCIMY5_PLB cell viability assay (AID 1918988); note: nearly all actives have a fitted effect of over 65% in size
In short: as §1

[9] = Quantitative High-Throughput drug screen in 47 multiple myeloma cell lines against the NCATS MIPE library collection: OPM1_PLB cell viability assay (AID 1918989); note: nearly all actives have a fitted effect of over 40% in size
In short: as §1

[10] = Quantitative High-Throughput drug screen in 47 multiple myeloma cell lines against the NCATS MIPE library collection: SKMM1_PLB cell viability assay (AID 1919863); conditions: SKMM1 myeloma viability, CellTiter-Glo ATP, 48 h; viability: stronger effect = lower value; note: nearly all actives have a fitted effect of over 35% in size
In short: as §1

Measured: Potency
Potency is the fitted concentration of half-maximal effect.

C[C@@]12C(=O)OC(=O)[C@@]1(C)C1CCC2O1
active: [1] 1660 nM | [2] 2350 nM | [3] 3720 nM | [4] 2350 nM | [5] 3720 nM | [6] 833 nM | [7] 743 nM | [8] 2960 nM | [9] 372 nM | [10] 7430 nM

CN(CC(=O)N(Cc1ccc(C2CCCCC2)cc1)c1ccc(C(=O)O)c(O)c1)S(=O)(=O)c1c(F)c(F)c(F)c(F)c1F
active: [1] 7430 nM | [2] 8330 nM | [3] 20900 nM | [4] 29600 nM | [5] 9350 nM | [6] 20900 nM | [7] 8330 nM | [8] 18700 nM

CC(C)C[C@@H](C=O)NC(=O)[C@H](CC(C)C)NC(=O)[C@H](CC(C)C)NC(=O)OCc1ccccc1 (Cbz-Leu-Leu-Leu-aldehyde)
active: [1] 166 nM | [2] 332 nM | [3] 662 nM | [4] 209 nM | [5] 118 nM | [6] 235 nM | [7] 296 nM | [8] 372 nM | [9] 296 nM | [10] 1180 nM

C=CC(=O)N1CCc2ccc(-n3c(=O)ccc4cnc5ccc(-c6cnn(C)c6)cc5c43)cc21
active: [1] 2640 nM | [2] 2350 nM | [3] 1480 nM | [4] 4690 nM | [5] 833 nM | [6] 935 nM | [7] 833 nM | [8] 3320 nM | [9] 833 nM | [10] 1320 nM

COc1cccc2c1C(=O)c1c(O)c3c(c(O)c1C2=O)C[C@@](O)(C(=O)CO)C[C@@H]3O[C@H]1C[C@H](N)[C@@H](O)[C@H](C)O1
active: [1] 66.2 nM | [2] 118 nM | [3] 1870 nM | [4] 526 nM | [5] 1870 nM | [6] 743 nM | [7] 2090 nM | [8] 526 nM | [9] 743 nM | [10] 935 nM

C=Cc1c(C)c2cc3nc(cc4[nH]c(cc5nc(cc1[nH]2)C(C)=C5CCC(=O)O)c(CCC(=O)OC)c4C)[C@@]1(C)C3=CC=C(C(=O)OC)[C@H]1C(=O)OC
active: [1] 52.6 nM | [2] 93.5 nM | [3] 1050 nM | [4] 743 nM | [5] 526 nM | [6] 743 nM | [7] 662 nM | [8] 41.8 nM | [9] 372 nM | [10] 743 nM

C[C@H](NCc1ccc2c(c1)nc(NC(=O)c1ccc(-c3cn[nH]c3)s1)n2CCc1ccccc1)C(C)(C)C
active: [1] 1660 nM | [2] 1660 nM | [3] 1050 nM | [4] 2350 nM | [5] 469 nM | [6] 1050 nM | [7] 418 nM | [8] 833 nM | [9] 1180 nM | [10] 2960 nM

CN[C@H]1[C@@H](O)[C@@H]2O[C@@H]3O[C@H](C)CC(=O)[C@]3(O)O[C@@H]2[C@@H](NC)[C@H]1O
active: [1] 209 nM | [2] 1180 nM | [3] 5900 nM | [4] 10500 nM | [5] 743 nM | [6] 1180 nM | [7] 8330 nM | [8] 1180 nM | [9] 8330 nM | [10] 10500 nM

Cn1cc(C2=C(c3c4n(c5ccccc35)CCC(CN)C4)C(=O)NC2=O)c2ccccc21 (stereo not given)
active: [1] 6620 nM | [2] 11800 nM | [3] 10500 nM | [4] 18700 nM | [5] 7430 nM | [6] 11800 nM | [7] 7430 nM | [8] 8330 nM | [10] 20900 nM

CC(C=CC(=O)NO)=C[C@@H](C)C(=O)c1ccc(N(C)C)cc1
active: [1] 187 nM | [2] 132 nM | [3] 372 nM | [4] 296 nM | [5] 132 nM | [6] 83.3 nM | [7] 148 nM | [8] 166 nM | [9] 332 nM | [10] 166 nM

Nc1nc(N)c2nc(-c3cccc(O)c3)c(-c3cccc(O)c3)nc2n1
active: [1] 14800 nM | [2] 18700 nM | [3] 23500 nM | [4] 26400 nM | [5] 3720 nM | [6] 14800 nM | [7] 372 nM | [8] 18700 nM

O=C(C=Cc1ccc(CN(CCO)CCc2c[nH]c3ccccc23)cc1)NO
active: [1] 105 nM | [2] 59 nM | [3] 148 nM | [4] 132 nM | [5] 59 nM | [6] 105 nM | [7] 83.3 nM | [8] 66.2 nM | [9] 66.2 nM | [10] 187 nM

Cc1cnc(Nc2ccc(N3CCN(C)CC3)cc2)nc1Nc1cccc(S(=O)(=O)NC(C)(C)C)c1
active: [1] 3320 nM | [2] 5260 nM | [3] 5260 nM | [4] 7430 nM | [5] 3720 nM | [6] 2350 nM | [7] 935 nM | [8] 1480 nM | [9] 935 nM | [10] 3320 nM
